{"source": "PubChem BioAssay AID743446", "about": "(Broad Institute, 2014)", "note": "Entries with a potency or affinity are not part of this list. Unmarked numbers belong to inactive results. The rule behind the calls is not given here.", "data": [{"assay": "viability loss in HEK293 cells – cell-based, plate reader, cherry-picked samples, cytotoxicity control, dose response (AID 743446)", "details": "hits give low values; at 26 µM unless noted", "values": [{"smiles": "O=C(O)c1cccc(COc2ccc(CO)cc2Cl)c1", "max activity": "13.3% [at 6 µM]"}, {"smiles": "C[C@H]1CN([C@@H](C)CO)C(=O)c2cc(NC(=O)Nc3ccccc3)ccc2O[C@H]1CN(C)Cc1ccc(-c2ccccc2)cc1", "max activity": "25.6% [at 0.1 µM]"}, {"smiles": "O=C(Nc1ccc(Cl)c(S(=O)(=O)N2CCOCC2)c1)c1ccc2c(c1)OCCO2", "max activity": "-8.36% [at 3 µM]"}, {"smiles": "COc1ccc(-c2cc3nc(NCC4CCCCC4)n(C)c(=O)c3s2)cc1OC", "max activity": "41.6% [at 1.6 µM]"}]}]}
